Among the data in PubChem BioAssay (Tox21) are Potency values, retold here.

A short description of assay [1]: Nuclear factor erythroid 2-related factor 2/antioxidant responsive element (Nrf2/ARE) small molecule agonists: qHTS cell viability counter screen in human keratinocytes (AID 1919968; active = well fitted curve in the direction sought with a large enough effect in the repeat runs; an effect the other way counts as inactive or inconclusive; also: nearly all actives have a fitted effect of over 55% in size). In short, it runs like this:
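In human HaCaT keratinocytes stably expressing an ARE-driven luciferase, compound exposure lasted 23 h at 37 C under 5% CO2. Viable cells are quantified with a protease-based fluorogenic reagent (CellTiter-Fluor) read 1 h after addition.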

The nature of assay [2]: Nuclear factor erythroid 2-related factor 2/antioxidant responsive element (Nrf2/ARE) small molecule agonists: luciferase reporter gene qHTS assay in human keratinocytes (AID 1919969). Also: nearly all actives have a fitted effect of over 35% in size. Also: potency is read from the fitted curve at half-maximal effect.
Assay [3] concerns the target Gonadotropin-releasing hormone receptor (Homo sapiens) (UniProt P30968). Put plainly: Human gonadotropin-releasing hormone receptor (GnRHR) small molecule agonists, calcium flux assay in GnRHR-HEK293 cells (AID 1920063). Also: nearly all actives have a fitted effect of over 35% in size. In short, it runs like this: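 Intracellular calcium rise is the read-out: engineered human GnRHR HEK293 cells, dye-loaded, are exposed to DMSO-dissolved compounds and fluorescence at Ex/Em 480/540 is tracked for 3 min.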

The target of assay [4] is KiSS-1 receptor (Homo sapiens) (UniProt Q969F8). In words: Human kisspeptin (KISS1R) small molecule agonists, calcium flux assay in KISS1R-HEK293 cells (AID 1920064; active = well fitted curve in the direction sought with a large enough effect in the repeat runs; an effect the other way counts as inactive or inconclusive). In short, it runs like this:
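Concentration-response testing used 15 concentrations in triplicate on human KISS1R-expressing HEK293 cells. Calcium-dependent fluorescence (Ex/Em 480/540) was followed kinetically for 3 min after compound transfer.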

A short description of assay [5]: G protein-coupled receptor (GPCR) small molecule agonists, calcium flux assay: HEK293 wild type cell line counter screen (AID 1920065). In short, it runs like this: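 Fluorescence intensity signals activation. After overnight (18 h) culture and a 1 h calcium dye load at 37 C, compounds are added by pin tool and the plate read at 480/540 nm for 3 min in 1 s steps.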

Assay [6] in a line: p53 small molecule agonists, cell-based qHTS assay with human liver microsomes (AID 1963577).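 Also: p53 response element beta-lactamase reporter cells with liver microsomes plus NADPH.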 The procedure, abridged: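 16 h, 37 C exposure of p53RE-bla cells to compounds with human liver microsomes and NADPH (0.5 mg/mL final each); detection via LiveBLAzer mixture, 2 h dark at room temperature.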
Assay [7] in a line: p53 small molecule agonists, cell-based qHTS assay with rat liver microsomes (AID 1963578). The procedure, abridged:
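With rat liver microsomes and NADPH present (0.5 mg/mL final each), p53RE-bla cells are treated with compound for 16 h at 37 C. LiveBLAzer detection mixture is then applied for 2 h at room temperature in the dark.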

Assay [8] in a line: p53 small molecule agonists, cell-based qHTS assay with human liver microsomes: qHTS cell viability counter screen (AID 1963579). Also: nearly all actives have a fitted effect of over 45% in size. In short, it runs like this:
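In this multiplexed counter screen, the reporter plates were subsequently treated with CellTiter-Glo so that cell viability, reflected by luminescence, could be recorded for p53RE-bla cells dosed 16 h with compounds under microsomal activation (HLM and NADPH).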

Assay [9] is described as follows: p53 small molecule agonists, cell-based qHTS assay with rat liver microsomes: qHTS cell viability counter screen (AID 1963580). Also: nearly all actives have a fitted effect of over 45% in size. The procedure, abridged:
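Cytotoxicity counter screen: intracellular ATP read by CellTiter-Glo luminescence in the p53 reporter wells. HCT-116 p53RE-bla cells were treated for 16 h at 37 C alongside rat liver microsomes and NADPH, each 0.5 mg/mL final.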

Assay [10] can be described thus: p53 small molecule agonists, cell-based qHTS assay: qHTS cell viability counter screen (AID 1963581). Also: nearly all actives have a fitted effect of over 45% in size. In short, it runs like this:
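Luminescence from CellTiter-Glo, reflecting ATP content, serves as the cytotoxicity measure; it is taken after the 2 h reporter substrate step in HCT-116 p53RE-bla cells dosed for 16 h at 37 C.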

Assay [11] addresses 5-hydroxytryptamine receptor 2A (Homo sapiens) (UniProt P28223). In words: 5-hydroxytryptamine receptor 2A (HTR2A) small molecule agonists, cell-based qHTS assay (AID 1963587). Also: nearly all actives have a fitted effect of over 30% in size. The procedure, abridged: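 Kinetic calcium-flux fluorescence (2 min, 1 sec intervals) after compound addition in agonist mode. HTR2A-CHO cells were cultured 18 h, then dye-loaded 1 h at 37 C.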
The target of assay [12] is Muscarinic acetylcholine receptor M1 (Homo sapiens) (UniProt P11229). In words: Cholinergic receptor muscarinic 1 (CHRM1) small molecule antagonists, cell-based qHTS assay (AID 1963588). Also: nearly all actives have a fitted effect of over 40% in size. The procedure, abridged: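 Compounds were tested at 15 concentrations in three independent runs. Dye-loaded CHRM1-CHO cells were exposed 5 min at room temperature before stimulation by acetylcholine added at 50nM. Intracellular calcium was read kinetically on FDSS for 3 min.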

The target is the same in assay [13]. Put plainly: Cholinergic receptor muscarinic 1 (CHRM1) small molecule agonists, cell-based qHTS assay (AID 1963589). Also: nearly all actives have a fitted effect of over 35% in size. In short, it runs like this:
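Fluorescent calcium dye reports M1 activation in stably transfected CHO cells. Compounds, 15 concentrations, added after 1 h dye loading at 37 C; kinetic reading at 1 sec intervals.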

Assay [14] can be described thus: cAMP Responsive Elements (CRE) small molecule agonists, cell-based qHTS assay (AID 1963590). In short, it runs like this: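 Compound exposure lasted 3 h at 37 C/5% CO2 in CRE-bla HEK 293T cells grown in assay medium with 10% dialyzed FBS and 25 mM HEPES. Reporter signal came from LiveBLAzer B/G FRET substrate, 2 h, room temperature.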
Assay [15] in a line: cAMP Responsive Elements (CRE) small molecule antagonists, cell-based qHTS assay (AID 1963591; active = well fitted inhibition curve with a large enough effect in the signal ratio in the repeat runs, not every such curve was filed as active; the % refers to the signal ratio). In short, it runs like this: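 Stimulation used NKH477 at a final 0.25 uM for 3 h in compound-treated CRE-bla HEK293T cells, seeded 18 h beforehand. Reporter activity was measured with LiveBLAzer B/G FRET substrate after 2 h at room temperature.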
Assay [16] deals with Beta-2 adrenergic receptor (Homo sapiens) (UniProt P07550). Put plainly: Adrenergic beta2 receptor (ADRB2) small molecule antagonists, cell-based qHTS assay (AID 1963592). Also: series mostly up to about 92 µM; nearly all actives have a fitted effect of over 50% in size. The procedure, abridged: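 Assay format: CHO-ADRB2 cells, 18-20hr seeding at 37C/5% CO2, then compound plus 1nM isoproterenol agonist mix for 0.5hr RT. Homogeneous time-resolved fluorescence cAMP detection after 1hr, expressed as 665/615 nm ratio.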

For assay [17] the target is unchanged. Put plainly: Adrenergic beta2 receptor (ADRB2) small molecule agonists, cell-based qHTS assay (AID 1963593).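 Also: CHO cells stably overexpressing human ADRB2.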 The procedure, abridged:
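CHO cells stably over-expressing ADRB2 were plated overnight at 37C, then dosed with compounds plus a stimulation mix containing 100uM IBMX and 25uM Ro-20-1724 for 0.5hr at room temperature. cAMP was measured by HTRF competition, 1hr.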

Assay [18] deals with D(2) dopamine receptor (Homo sapiens) (UniProt P14416). Put plainly: Dopamine D2 receptor (DRD2) small molecule agonists, cell-based qHTS assay (AID 1963594). Also: nearly all actives have a fitted effect of over 35% in size. In short, it runs like this:
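cAMP accumulation in DRD2-HEK293 cells measured by HTRF after 1 h detection; compounds added 10 min before NKH477 (200nM […]) forskolin-analogue stimulation, 30 min at room temperature, with Ro20-1724 present at 0.1 mM final.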

Assay [19] has the same target. In words: Dopamine D2 receptor (DRD2) small molecule antagonists, cell-based qHTS assay (AID 1963595; active = well fitted inhibition curve with a large enough effect in the signal ratio in the repeat runs, with a control signal flat; the % refers to the signal ratio). In short, it runs like this: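 Antagonist mode in DRD2-HEK293 cells: after compound addition with 0.1 mM Ro20-1724, cells received quinpirole (12 nM) and NKH477 (200 nM) for 30 min at room temperature; HTRF cAMP read after 1 h detection.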
Assay [20] in a line: p53 small molecule agonists, cell-based qHTS assay (AID 1963582; active = well fitted activation curve with a large enough effect in the signal ratio in the repeat runs, not every such curve was filed as active; the % refers to the signal ratio). The procedure, abridged: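 After plating, p53RE-bla cells sat 5 h in the incubator; compounds or DMSO vehicle were pinned in; a 16 h incubation at 37 C followed; FRET substrate was added and, 2 h later at RT, fluorescence was measured.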

Inconclusive results are not listed. Active and inactive are the calls of the source. Unless noted, calls follow the shape of the full dose curve.

Gonadotropin-releasing hormone receptor (Homo sapiens), sequence (P30968 whole entry, looked up): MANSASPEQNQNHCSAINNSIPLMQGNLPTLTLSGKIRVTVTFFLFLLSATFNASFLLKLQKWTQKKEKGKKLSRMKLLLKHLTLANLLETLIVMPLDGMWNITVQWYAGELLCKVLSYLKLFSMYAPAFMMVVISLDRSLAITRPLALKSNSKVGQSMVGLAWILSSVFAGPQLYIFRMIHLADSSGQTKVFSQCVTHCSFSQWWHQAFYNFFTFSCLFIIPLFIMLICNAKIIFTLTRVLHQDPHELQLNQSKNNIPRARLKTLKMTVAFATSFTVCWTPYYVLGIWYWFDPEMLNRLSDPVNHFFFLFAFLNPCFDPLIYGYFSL
Muscarinic acetylcholine receptor M1 (Homo sapiens), sequence (P11229 whole entry, looked up): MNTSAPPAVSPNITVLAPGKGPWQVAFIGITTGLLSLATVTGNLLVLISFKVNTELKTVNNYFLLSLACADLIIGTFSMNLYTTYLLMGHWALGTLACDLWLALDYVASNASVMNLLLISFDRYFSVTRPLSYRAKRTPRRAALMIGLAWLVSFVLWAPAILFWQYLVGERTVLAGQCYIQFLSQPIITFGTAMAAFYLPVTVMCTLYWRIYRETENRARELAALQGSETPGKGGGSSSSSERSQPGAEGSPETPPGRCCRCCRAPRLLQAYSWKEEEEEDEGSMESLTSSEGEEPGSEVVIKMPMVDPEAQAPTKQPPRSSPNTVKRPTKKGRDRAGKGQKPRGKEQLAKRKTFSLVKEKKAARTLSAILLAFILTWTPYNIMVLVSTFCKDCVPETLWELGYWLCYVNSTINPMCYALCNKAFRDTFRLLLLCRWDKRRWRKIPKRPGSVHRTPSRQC
KiSS-1 receptor (Homo sapiens), sequence (Q969F8 whole entry, looked up): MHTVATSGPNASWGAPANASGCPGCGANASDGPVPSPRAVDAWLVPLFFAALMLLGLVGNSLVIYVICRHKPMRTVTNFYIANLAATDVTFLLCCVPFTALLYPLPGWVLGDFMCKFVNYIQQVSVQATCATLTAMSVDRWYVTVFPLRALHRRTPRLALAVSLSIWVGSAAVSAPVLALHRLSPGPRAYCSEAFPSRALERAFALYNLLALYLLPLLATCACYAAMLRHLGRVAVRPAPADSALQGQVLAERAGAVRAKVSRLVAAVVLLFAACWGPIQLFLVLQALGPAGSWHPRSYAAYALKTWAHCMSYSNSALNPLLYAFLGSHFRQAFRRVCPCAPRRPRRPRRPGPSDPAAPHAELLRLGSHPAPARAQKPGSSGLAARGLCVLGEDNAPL
5-hydroxytryptamine receptor 2A (Homo sapiens), sequence (P28223 whole entry, looked up): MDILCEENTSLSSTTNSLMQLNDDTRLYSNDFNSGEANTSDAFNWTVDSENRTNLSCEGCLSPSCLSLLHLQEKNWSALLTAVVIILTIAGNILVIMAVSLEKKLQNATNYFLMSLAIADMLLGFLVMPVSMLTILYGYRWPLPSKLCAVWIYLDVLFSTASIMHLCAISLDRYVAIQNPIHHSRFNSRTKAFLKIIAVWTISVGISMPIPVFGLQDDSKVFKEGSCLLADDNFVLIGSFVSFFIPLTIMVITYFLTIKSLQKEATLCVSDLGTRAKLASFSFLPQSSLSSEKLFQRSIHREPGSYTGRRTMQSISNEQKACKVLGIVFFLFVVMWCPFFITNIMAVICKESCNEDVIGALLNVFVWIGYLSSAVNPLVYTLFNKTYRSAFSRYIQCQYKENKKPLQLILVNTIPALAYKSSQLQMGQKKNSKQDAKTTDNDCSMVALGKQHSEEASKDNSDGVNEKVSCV
Beta-2 adrenergic receptor (Homo sapiens), sequence (P07550 whole entry, looked up): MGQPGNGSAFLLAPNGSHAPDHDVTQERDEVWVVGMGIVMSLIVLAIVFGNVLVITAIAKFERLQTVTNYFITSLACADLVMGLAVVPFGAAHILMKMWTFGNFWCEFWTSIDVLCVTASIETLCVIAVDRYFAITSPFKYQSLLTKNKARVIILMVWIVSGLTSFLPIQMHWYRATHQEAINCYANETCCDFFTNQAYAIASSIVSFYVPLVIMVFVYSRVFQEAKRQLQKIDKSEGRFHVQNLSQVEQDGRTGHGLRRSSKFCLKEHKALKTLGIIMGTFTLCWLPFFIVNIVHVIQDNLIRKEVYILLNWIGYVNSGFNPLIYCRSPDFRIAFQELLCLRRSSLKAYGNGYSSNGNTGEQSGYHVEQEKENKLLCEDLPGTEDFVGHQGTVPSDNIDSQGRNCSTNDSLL
D(2) dopamine receptor (Homo sapiens), sequence (P14416 whole entry, looked up): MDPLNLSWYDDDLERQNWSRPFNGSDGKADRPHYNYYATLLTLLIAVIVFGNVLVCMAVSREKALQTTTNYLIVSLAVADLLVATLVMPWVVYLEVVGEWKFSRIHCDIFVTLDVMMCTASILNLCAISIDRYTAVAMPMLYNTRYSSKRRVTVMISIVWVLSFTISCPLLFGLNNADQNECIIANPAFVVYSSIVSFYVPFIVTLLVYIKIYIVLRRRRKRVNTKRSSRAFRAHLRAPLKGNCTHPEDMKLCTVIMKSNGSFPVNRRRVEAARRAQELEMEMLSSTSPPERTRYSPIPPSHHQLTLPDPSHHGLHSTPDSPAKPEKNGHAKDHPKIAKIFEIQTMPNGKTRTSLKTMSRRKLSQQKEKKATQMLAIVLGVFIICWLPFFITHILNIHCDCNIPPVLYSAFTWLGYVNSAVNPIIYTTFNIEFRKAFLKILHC

Take `CC(=O)O[C@@H]1CC2C3CCc4cc(OC(=O)c5ccccc5)ccc4C3CCC2(C)[C@H]1OC(C)=O` (some centres undefined): the Potency result in assay [1], in assay [2], in [3], in [4], in assay [5] and in assay [6] was “inactive” in each case. Also, the Potency entry in [7], in assay [8], in [9], in assay [10], in [11] and in assay [12] was “inactive” each time. The Potency result in assay [13], in assay [14], in [15], in assay [16], in [17] and in assay [18] was “inactive” in each case. In assay [19], the Potency result is “inactive”.

Consider `N#Cc1ccc(C2CCCc3cncn32)cc1` (centres undefined), for which the Potency entry in [1], in assay [2], in assay [3], in [4], in assay [5] and in assay [6] was “inactive” each time. For the same compound, the Potency result in assay [7], in assay [8], in assay [9], in [10], in assay [11] and in [12] was “inactive” throughout. The Potency result in [13], in [14], in assay [15], in assay [16], in assay [17] and in [18] was “inactive” in each case. For the same compound, in assay [19], the Potency entry is “inactive”.

As to `Cc1cccc(N(C)C(=S)Oc2ccc3ccccc3c2)c1`, the Potency entry in assay [1], in assay [3], in assay [4], in assay [5], in assay [6] and in assay [7] was “inactive” throughout. For the same compound, the Potency entry in [8], in assay [9], in assay [10], in [20], in [14] and in [15] was “inactive” in each case. For the same compound, the Potency entry in [16] and in [19] was “inactive” in each case. Besides, in assay [2], the Potency was 21.7 µM (active).

On to `O=Cc1cc2ccccc2o1`, for which the Potency entry in assay [1], in [2], in assay [3], in [4], in [5] and in assay [6] was “inactive” throughout. The Potency result in assay [7], in assay [8], in assay [9], in assay [10], in assay [20] and in assay [11] was “inactive” each time. In addition, the Potency result in assay [13], in [14], in [15], in [16], in [17] and in [18] was “inactive” each time. In addition, the Potency result in assay [19] is “inactive”.

With `c1coc(CNc2ncnc3nc[nH]c23)c1`, the Potency entry in assay [1], in [2], in assay [3], in assay [4], in [5] and in [6] was “inactive” each time. The Potency entry in assay [7], in [8], in assay [9], in assay [10], in assay [11] and in [12] was “inactive” in each case. Further, the Potency result in assay [13], in [14], in assay [15], in assay [16], in assay [17] and in assay [18] was “inactive” in each case. Further, the Potency entry in [19] was “inactive”.

`COc1cccc(OC)c1`: the Potency result in assay [1], in assay [2], in assay [3], in assay [4], in assay [5] and in assay [6] was “inactive” each time. In addition, the Potency result in assay [7], in [8], in [9], in assay [10], in [20] and in assay [11] was “inactive” throughout. Besides, the Potency result in assay [12], in [13], in assay [14], in [15], in assay [17] and in assay [19] was “inactive” throughout.

With `O=C(O)c1ccccc1OP(=O)(O)O`, the Potency entry in assay [1], in [2], in [3], in [4], in assay [5] and in [6] was “inactive” throughout. For the same compound, the Potency entry in [7], in [8], in assay [9], in assay [10], in [20] and in [11] was “inactive” each time. Further, the Potency result in [13], in assay [14], in assay [15] and in [16] was “inactive” in each case.

As for `Cc1ccc(S(=O)(=O)NC(=O)NC2CCCC2)cc1`, the Potency result in assay [1], in [2], in assay [3], in [4], in assay [5] and in assay [6] was “inactive” throughout. Besides, the Potency entry in assay [7], in assay [8], in assay [9], in assay [10], in assay [11] and in assay [12] was “inactive” each time. In addition, the Potency entry in assay [13], in assay [14], in [15], in assay [16], in assay [17] and in assay [18] was “inactive” in each case. Further, the Potency result in [19] was “inactive”.
